# Source: PubChem BioAssay (Tox21)
# “And” between values parts separate entries of the source, which are not always exact repeats. Equal values may be shown once. A number with no mark means an inactive call. Records with an inconclusive call do not appear. Entries that show only a call come without a potency. The source made the active and inactive calls. Unless noted, calls follow the shape of the dose curve; as a rule, active = well fitted curve in the direction sought with a large enough effect in the repeat runs; inconclusive = weak or mixed curves; inactive = no such curve, though single readings can be large; an effect the other way counts as inactive or inconclusive.
# Test: qHTS assay for small molecule disruptors of the mitochondrial membrane potential - cell viability (AID 720634; calls by dose curve; also: nearly all actives have a fitted effect of over 20% in size;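 as to activity change, negative = cytotoxicity: human HepG2 liver cancer cells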)
# Details: HepG2 viability, ATP luminescence (CellTiter-Glo), 1 h; series mostly up to 83.2 µM
# Procedure, shortened: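 HepG2 cells seeded overnight at 37 C, then exposed to compound or DMSO for 1 hr at 37 C, 5% CO2. m-MPI dye added, then CellTiter-Glo for 30 min at room temperature; viability read as ATP luminescence.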
# Potency is read from the fitted curve at half-maximal effect.
Compound,Potency,"activity change, negative = cytotoxicity"
O=C(O)[C@H](O)[C@@H](O)[C@H](O[C@@H]1O[C@H](CO)[C@H](O)[C@H](O)[C@H]1O)[C@H](O)CO,inactive,
Cc1c2ccccc2c(C)c2c1ccc1ccccc12,12.1 µM (active),
NC[C@H]1O[C@H](O[C@H]2[C@H](O[C@@H]3O[C@H](CO)[C@@H](O)[C@H]3O)C(O)[C@H](N)C[C@@H]2N)[C@H](N)[C@@H](O)[C@@H]1O (some centres not stated),inactive,
CC(C)CCCCCOC(=O)CCS,inactive,
COc1cc(/C=C/c2ccccc2)oc(=O)c1,inactive,
CCO[Si](OCC)(OCC)OCC,inactive,
CCCCC(CC)COC(=O)CCCCC(=O)OCc1ccccc1 (configuration not stated),inactive,
NC(=S)NC(N)=S,inactive,
CC(=O)c1ccc(C(C)=O)cc1,inactive,
Cc1ccc(C(=O)O)cc1,inactive,
CCC(CC)(CC(=O)Nc1cccc(/C=C/c2nc(C3CCC3)cs2)c1)C(=O)O,inactive,
CCOC(=O)NNc1ccc(N(CC)CC(C)O)nn1 (configuration not stated),inactive,
C=CC(=O)Nc1cc2c(Nc3ccc(F)c(Cl)c3)ncnc2cc1OCCCN1CCOCC1,inactive,
CCN(CC)c1ccc2c(-c3ccc(S(=O)(=O)O)cc3S(=O)(=O)[O-])c3ccc(=[N+](CC)CC)cc-3oc2c1,70.7 µM (active),
Cc1cccc2cccnc12,inactive,
c1ccsc1,inactive,
O=S(=O)(O)c1ccc(Nc2nc(Nc3ccc(/C=C/c4ccc(Nc5nc(Nc6ccc(S(=O)(=O)O)cc6)nc(N(CCO)CCO)n5)cc4S(=O)(=O)O)c(S(=O)(=O)O)c3)nc(N(CCO)CCO)n2)cc1,inactive,
CC(C)(C)CC(C)(C)c1ccc(Nc2ccc(C(C)(C)CC(C)(C)C)cc2)cc1,,4.18% [at 8.08 µM]

Compound,Potency,"activity change, negative = cytotoxicity"
CC(C)=CCC1=C(O)c2ccccc2C(=O)C1=O,54.2 µM (active),
ClCCl,inactive,
CCCCNS(=O)(=O)c1ccc(C)cc1,inactive,
CC(CO)Oc1ccccc1 (configuration not stated),inactive,
C=C(CC)C(=O)c1ccc(OCC(=O)O)c(Cl)c1Cl,inactive,
CCC(COC(=O)CCS)(COC(=O)CCS)COC(=O)CCS,inactive,
O=C(O)c1cccc(C(F)(F)F)c1,inactive,
O=C(O)CCN(C1(C(=O)NO)CCCC1)S(=O)(=O)c1ccc(Oc2ccc(F)cc2)cc1,inactive,
Nc1ccc(C(=O)O)c(O)c1,inactive,
C[C@H]1NCc2cc(-c3ccc4c(=O)c(C(=O)O)cn(C5CC5)c4c3OC(F)F)ccc21,inactive,
O=C(Oc1ccccc1)Oc1ccccc1,inactive,
O=[N+]([O-])c1ccc(O)cc1C(F)(F)F,5.45 µM (active),
COC(=O)Nc1nc2ccc(C(=O)c3ccccc3)cc2[nH]1,inactive,
O=C(O)c1cc(=O)c2ccccc2o1,inactive,
CC1=Nc2ccccc2C1(C)C,inactive,
CCCCCCCC/C=C\CCCCCCCCN,inactive,
CCCCC(CC)CN1CN(CC(CC)CCCC)CC(C)(N)C1 (configuration not stated),inactive,

# Test: qHTS assay for small molecule disruptors of the mitochondrial membrane potential (AID 720635)
# Details: HepG2 mitochondrial membrane potential, Mito-MPS dye ratio; series mostly up to 83.2 µM
# Procedure, shortened: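 HepG2 cells exposed to compound 1 hr at 37C, then Mito-MPS dye 30 min. Ratio read of aggregate (540/590 nm) versus monomer (490/535 nm) fluorescence.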
Compound,Potency,"ratio activity, negative = MMP loss"
O=C(O)[C@H](O)[C@@H](O)[C@H](O[C@@H]1O[C@H](CO)[C@H](O)[C@H](O)[C@H]1O)[C@H](O)CO,inactive,
Cc1c2ccccc2c(C)c2c1ccc1ccccc12,5.39 µM (active) and 24.3 µM (active),
COc1cc(/C=C/c2ccccc2)oc(=O)c1,71 µM (active),
NC(=S)NC(N)=S,inactive,
CC(=O)c1ccc(C(C)=O)cc1,inactive,
Cc1ccc(C(=O)O)cc1,inactive,
CCC(CC)(CC(=O)Nc1cccc(/C=C/c2nc(C3CCC3)cs2)c1)C(=O)O,27.8 µM (active),
Cc1cccc2cccnc12,inactive,
c1ccsc1,inactive,
CC(C)(C)CC(C)(C)c1ccc(Nc2ccc(C(C)(C)CC(C)(C)C)cc2)cc1,,34.3% [at 8.08 µM]
CC(C)=CCC1=C(O)c2ccccc2C(=O)C1=O,24.2 µM (active),
ClCCl,inactive,
CCCCNS(=O)(=O)c1ccc(C)cc1,inactive,
Nc1ccc(C(=O)O)c(O)c1,inactive,
O=C(Oc1ccccc1)Oc1ccccc1,inactive,
O=[N+]([O-])c1ccc(O)cc1C(F)(F)F,3.44 µM (active),
COC(=O)Nc1nc2ccc(C(=O)c3ccccc3)cc2[nH]1,2.27 µM (active),
O=C(O)c1cc(=O)c2ccccc2o1,inactive,
CC1=Nc2ccccc2C1(C)C,inactive,
CCCCCCCC/C=C\CCCCCCCCN,inactive,
CCCCC(CC)CN1CN(CC(CC)CCCC)CC(C)(N)C1 (configuration not stated),inactive,

# Test: qHTS assay to test for compound auto fluorescence at 590 nm (red) in HepG2 cells (AID 720674)
# Details: HepG2 autofluorescence, red 540/590 nm, 1 h; series mostly up to 91.3 µM
# Procedure, shortened: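 Seeding: 2,000 HepG2 cells/well, MEM/10% FBS, overnight 37 C. Dosing: compound vs DMSO. Incubation: 1 hr, 37 C, 5% CO2. Read: fluorescence 540 ex/590 em, Rose Bengal sodium as red reference.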
Compound,"fluorescence, relative to Rose Bengal",Potency
O=C(O)[C@H](O)[C@@H](O)[C@H](O[C@@H]1O[C@H](CO)[C@H](O)[C@H](O)[C@H]1O)[C@H](O)CO,0.507% [at 18.6 µM],
Cc1c2ccccc2c(C)c2c1ccc1ccccc12,,inactive
NC[C@H]1O[C@H](O[C@H]2[C@H](O[C@@H]3O[C@H](CO)[C@@H](O)[C@H]3O)C(O)[C@H](N)C[C@@H]2N)[C@H](N)[C@@H](O)[C@@H]1O (some centres not stated),-0.0462% [at 18.6 µM],
O=C(O)Cc1ccccc1Nc1c(Cl)cccc1Cl,,inactive
CC(C)CCCCCOC(=O)CCS,,inactive
COc1cc(/C=C/c2ccccc2)oc(=O)c1,,inactive
CCO[Si](OCC)(OCC)OCC,,inactive
CCCCC(CC)COC(=O)CCCCC(=O)OCc1ccccc1 (configuration not stated),,inactive
NC(=S)NC(N)=S,,inactive
CC(=O)c1ccc(C(C)=O)cc1,,inactive
Cc1ccc(C(=O)O)cc1,,inactive
CCC(CC)(CC(=O)Nc1cccc(/C=C/c2nc(C3CCC3)cs2)c1)C(=O)O,,inactive
CCOC(=O)NNc1ccc(N(CC)CC(C)O)nn1 (configuration not stated),,inactive
C=CC(=O)Nc1cc2c(Nc3ccc(F)c(Cl)c3)ncnc2cc1OCCCN1CCOCC1,,inactive
CCN(CC)c1ccc2c(-c3ccc(S(=O)(=O)O)cc3S(=O)(=O)[O-])c3ccc(=[N+](CC)CC)cc-3oc2c1,,0.398 µM (active)
Cc1cccc2cccnc12,,inactive
c1ccsc1,,inactive
O=S(=O)(O)c1ccc(Nc2nc(Nc3ccc(/C=C/c4ccc(Nc5nc(Nc6ccc(S(=O)(=O)O)cc6)nc(N(CCO)CCO)n5)cc4S(=O)(=O)O)c(S(=O)(=O)O)c3)nc(N(CCO)CCO)n2)cc1,,inactive

Compound,"fluorescence, relative to Rose Bengal",Potency
CC(C)(C)CC(C)(C)c1ccc(Nc2ccc(C(C)(C)CC(C)(C)C)cc2)cc1,0.212% [at 3.72 µM],
CC(C)=CCC1=C(O)c2ccccc2C(=O)C1=O,,inactive
ClCCl,,inactive
CCCCNS(=O)(=O)c1ccc(C)cc1,,inactive
CC(CO)Oc1ccccc1 (configuration not stated),,inactive
C=C(CC)C(=O)c1ccc(OCC(=O)O)c(Cl)c1Cl,,inactive
CCC(COC(=O)CCS)(COC(=O)CCS)COC(=O)CCS,,inactive
O=C(O)c1cccc(C(F)(F)F)c1,,inactive
O=C(O)CCN(C1(C(=O)NO)CCCC1)S(=O)(=O)c1ccc(Oc2ccc(F)cc2)cc1,,inactive
Nc1ccc(C(=O)O)c(O)c1,,inactive
C[C@H]1NCc2cc(-c3ccc4c(=O)c(C(=O)O)cn(C5CC5)c4c3OC(F)F)ccc21,,inactive
O=C(Oc1ccccc1)Oc1ccccc1,,inactive
O=[N+]([O-])c1ccc(O)cc1C(F)(F)F,,inactive
COC(=O)Nc1nc2ccc(C(=O)c3ccccc3)cc2[nH]1,-0.678% [at 18.6 µM],
O=C(O)c1cc(=O)c2ccccc2o1,,inactive
CC1=Nc2ccccc2C1(C)C,,inactive
CCCCCCCC/C=C\CCCCCCCCN,,inactive
CCCCC(CC)CN1CN(CC(CC)CCCC)CC(C)(N)C1 (configuration not stated),0.775% [at 18.6 µM],
